Results on 38 molecules are retold here after the supplement of paper PMC3842684.

The subject of this assay is P. falciparum NF54-pfs16-GFP late (IV-V) stage gametocytes. Kind of assay: relative % inhibition of viable gametocyte number; higher = more gametocytocidal. The note with it: 5 µM; stage: late (IV-V) gametocyte; incubation 72 h. An outline of the steps:
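Magnet-isolated NF54 pfs16-GFP gametocytes at early (I/IIa, day 2) or late (day 8) stage were exposed to compound at 5 or 0.5 µM for 72 h at 37°C, 5% CO2, 5% O2, at 10% parasitaemia and 0.1% haematocrit. Elongated GFP objects with MitoTracker Red signal above cut-off were counted as viable by confocal imaging. Relative inhibition was normalised to in-plate vehicle and positive-control wells.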
`Cc1ccc(CN2CCC(C(=O)Nc3ccc(-c4cc5ccccc5[nH]4)cc3)CC2)o1`: the relative % inhibition is -13.5%.
Regarding `CCOC(=O)c1c(C)n(-c2ccccc2)c2ccc(OC(=O)c3cc(OC)c(OC)c(OC)c3)cc12`, the relative % inhibition was -2.38%.
With `O=C(Nc1ccc(Cl)cc1)N1CCN(c2ccc3nncn3n2)CC1` the figure was -7.25%; with `Cc1cc(Nc2ccc3ccccc3c2)n2ncnc2n1`, 8.91%.
With `O=C(Nc1ccc(-c2nc3cc(NC(=O)c4ccc(Cl)cc4)ccc3[nH]2)cc1)c1ccc(Cl)cc1` the figure was 24.8%; with `CCc1ccc(Nc2cc(C)c3ccc(O)cc3n2)cc1`, 56.6%; with `COc1ccc2c(c1OC)C(=O)N1c3ccccc3N=C(c3ccc(C)cc3)CC21` (stereo not drawn), 5.82%.
Consider `N=c1n(CCN2CCCCC2)c2ccccc2n1CC(=O)c1ccc(Cl)c(Cl)c1`, for which the relative % inhibition turned out to be 96.9%.
With `COc1ccc2c(=O)cc(C(Cl)(Cl)Cl)oc2c1` the figure was 15.5%; with `Cc1ccc(CSCc2ccc(C(=O)NC3CC3)o2)cc1`, 43.1%.
For the molecule `CCc1ccc(Nc2cc(C)nc3nc(C)nn23)cc1`, the relative % inhibition is 16.9%.
As to `COc1cc(-c2nc(-c3ccc(Sc4ccccc4)cc3)c(-c3ccccc3)[nH]2)cc(OC)c1O`, the relative % inhibition is -21%.
The figure for `O=c1cc(NC2CCN(CCCc3ccccc3)CC2)c2cc(Cl)ccc2o1` is -6.17%.
The figure for `O=C(Nc1ccc(-c2nc3ccccc3[nH]2)cc1)c1ccc(Cl)c(Cl)c1` is -12%.
Consider `COc1ccc(C(=O)Nc2ccc(Cl)cc2C(=O)Nc2ccncc2)cc1`, for which the relative % inhibition was 3.3%.
The figure for `Cc1ccc2c(C)nc(Nc3nc(C)cc(-c4ccccc4)n3)nc2c1` is 113%; for `CC(=O)c1ccc(NC(=O)CSc2nc(-c3ccccc3Cl)ns2)cc1` it is 5.88%.
As for `CCOC(=O)c1cn(CC)c2cc(N3CCCCC3)c(F)cc2c1=O`, the relative % inhibition amounted to 93.5%.
For the molecule `CCCN(CCC)CCCNC(=O)c1cc2c(-c3ccc(OC)c(OC)c3)nn(C)c2s1`, the relative % inhibition is -7.44%.
With `Cc1ccc(-c2cc(C(=O)Nc3ccc(S(=O)(=O)N4CCCCC4)cc3)[nH]n2)c(O)c1` the figure was 2.43%.
With `COc1ccc(-c2nc(NC(=O)CS(=O)(=O)c3ccc(F)cc3)sc2C)cc1` the figure was 92.9%.
For `Cc1sc(NC(=O)c2ccccc2)c(C(c2cccs2)N2CCN(c3ccccc3)CC2)c1C` (stereo not drawn), the relative % inhibition came out at 77%.
The figure for `COc1cccc(NC(=O)Cn2c(C)c(C#N)c3ccccc32)c1` is 29.8%.
Take `COc1ccccc1N=C1C(=O)c2ccccc2C(O)=C1N1CCCCC1`: the relative % inhibition came to 10.5%.
On to `Cn1c(C(=O)c2cccc3ccccc23)nc2ccccc21`, for which the relative % inhibition was 5.95%.
For the molecule `CCn1nc(-c2ccc(C(=O)OC)cc2)nc2c(=O)n(C)c(=O)nc1-2`, the relative % inhibition amounted to 76.7%.
`Cc1ccc(-c2cc3nc4c(c(O)n3n2)CCCC4)cc1`: the relative % inhibition amounted to 9.04%.
Regarding `CN1CCN(c2nc(Nc3ccc(O)cc3)nc3ccccc23)CC1`, the relative % inhibition was -15.5%.
The figure for `N#Cc1nc(Cc2cccc3ccccc23)oc1N1CCN(C(c2ccccc2)c2ccccc2)CC1` is 40.5%.
The figure for `COc1cccc(Nc2nc(N)c3ccccc3n2)c1` is 1.59%; for `Oc1ccc2ccccc2c1CNc1nc2ccccc2[nH]1` it is 12%; for `CC(C)CCNCC(O)Cn1c2ccccc2c2ccccc21` (stereo not drawn) it is 82.9%.
Take `COc1ccc(C)c2sc(N(Cc3cccnc3)C(=O)c3ccc(C#N)cc3)nc12`: the relative % inhibition was found to be 7.81%.
With `COc1ccccc1C(=O)ON=C(N)Cc1cccc2ccccc12` the figure was 92.5%.
The figure for `Nc1ccc(-c2nc3cc(Oc4ccc(Oc5ccc6[nH]c(-c7ccc(N)cc7)nc6c5)cc4)ccc3[nH]2)cc1` is 32.9%; for `COC(=O)c1ccc(Cl)c2c1C1C=CCC1C(c1cccc3ccccc13)N2` (stereo not drawn) it is 35.3%.
The figure for `COc1ccc2nc(N)nc(C)c2c1` is -4.54%.
As for `O=C(NCc1ccco1)C1CCN(S(=O)(=O)c2ccc(Cl)cc2)CC1`, the relative % inhibition was 50%.
